Assay outcomes from PubChem BioAssay.
JMJD2A Tudor: JMJD2A Tudor domain (human) inhibition. Potency, µM (titrated, usually from 114 µM), for the others: at the top dose activity change, negative = inhibition, most hits filed as inhibitors. AlphaScreen JMJD2A-Tudor / H3K4me3 peptide binding. AID 504339. 4.4% of 390,000 active; note: % is set by controls: 0 for no effect and ±100 for the full control effect; nearly all actives have a fitted effect of over 50% in size
G9a inh: inhibitors of human histone lysine methyltransferase G9a; Q96KQ7; AID 504332; Potency, µM (series often up to 102 µM), without a hit: at the highest dose activity, negative = inhibition, most hits filed as inhibitors; G9a H3K9 monomethylation, AlphaScreen, 2 h; 8.8% of 350,000 active; note: % is set by controls: 0 for no effect and ±100 for the full control effect; nearly all actives have a fitted effect of over 75% in size
Target sequence (Q96KQ7 913-1193 limits assumed): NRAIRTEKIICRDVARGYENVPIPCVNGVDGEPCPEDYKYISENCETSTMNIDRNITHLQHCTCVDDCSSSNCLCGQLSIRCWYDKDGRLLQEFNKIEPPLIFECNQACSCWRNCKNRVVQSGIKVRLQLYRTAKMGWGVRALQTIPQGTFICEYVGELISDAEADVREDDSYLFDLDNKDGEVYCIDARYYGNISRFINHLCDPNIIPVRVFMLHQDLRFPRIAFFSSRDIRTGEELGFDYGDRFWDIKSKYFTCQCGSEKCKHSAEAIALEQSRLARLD
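G9a (20 nM) preincubated 15 min RT with compounds, then 500 nM biotinylated H3K9 peptide and 20 uM SAM added; 2 h RT reaction. Monomethyl-H3K9 product detected by AlphaScreen with anti-H3K9me1 antibody, streptavidin donor and anti-rabbit IgG acceptor beads.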
HP1b binding inh: inhibitors of HP1-beta chromodomain binding to methylated histone tails; Potency, µM (doses to about 114 µM), without a hit: at the highest dose activity change, negative = inhibition, usual class: inhibitors; 0.56% of 390,000 active; P83916; AlphaScreen HP1-beta / biotin-H3K9me3 peptide binding; note: nearly all actives have a fitted effect of over 70% in size
Target sequence (P83916 whole entry, looked up): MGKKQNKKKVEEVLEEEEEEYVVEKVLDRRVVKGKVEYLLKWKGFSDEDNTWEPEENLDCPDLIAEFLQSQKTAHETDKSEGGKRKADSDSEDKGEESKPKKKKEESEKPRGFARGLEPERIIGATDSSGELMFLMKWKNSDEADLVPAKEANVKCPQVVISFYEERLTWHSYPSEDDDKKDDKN
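AlphaScreen: HP1-beta (50 nM) preformed 30 min with biotin-H3(1-18)K9me3 peptide (50 nM) in PBS pH 7.4, 0.01% Tween-20. Compound added for 30 min at RT, then streptavidin donor/nickel chelate acceptor beads (10 ug/mL) for 30 min.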
GLS inh: glutaminase GLS (human) inhibition | O94925 | GLS enzymatic activity, qHTS titration | Potency, µM (titrated, usually from 45.5 µM), for the others: at the top dose activity change, negative = inhibition, hits mostly inhibitors | 0.21% of 410,000 active | AID 624170; note: % is set by controls: 0 for no effect and ±100 for the full control effect
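Enzyme dispensed in phosphate buffer (45 mM, pH 8.2, 0.02% Tween-20), compounds pinned in, then 1 mM L-glutamine solution and the glutamate oxidase–HRP–Amplex Red mix added; fluorescence read immediately and again after 30 min at room temperature.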
L3MBTL1 block: L3MBTL1 (human) inhibition. Q9Y468. 0.66% of 230,000 active. AID 485360. Potency, µM (titrated, usually from 57.1 µM), without a hit: top-dose activity, negative = inhibition, usual class: inhibitors. AlphaScreen L3MBTL1–H3K9me1 peptide binding; note: % is set by controls: 0 for no effect and ±100 for the full control effect; nearly all actives have a fitted effect of over 60% in size
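AlphaScreen assay: L3MBTL1 (50 nM final) was preincubated 30 min at room temperature with biotinylated H3(1-15)K9me1 peptide (75 nM final), then 30 min with library compounds; streptavidin donor and nickel chelate acceptor beads (10 ug/mL final) added, 30 min dark.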
BAZ2B block: BAZ2B (human) inhibition | Potency, µM (highest dose often 114 µM), for inactives: top-dose activity change, negative = inhibition, usual class: inhibitors | AlphaScreen BAZ2B-H3K14Ac peptide displacement | 4.4% of 360,000 active | Q9UIF8; note: % is set by controls: 0 for no effect and ±100 for the full control effect; nearly all actives have a fitted effect of over 60% in size
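AlphaScreen displacement of biotin-H3(5-23)K14Ac peptide (50 nM final) from BAZ2B (50 nM final) in PBS pH 7.4, 0.01% Tween-20; complex preformed 30 min RT, then compounds (top 110 uM) 30 min RT, beads 20 min dark.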
Active calls of the source: *; ? = inconclusive; . = not tested or not shown; [ ] = dose if it differs, or a comment. Compounds with a hit are over-represented: about 10% of the library has one in this group of screens. Calls come from the whole dose curve; as a rule, active = well fitted curve in the direction sought with a large enough effect; inconclusive = small, poorly fitted or top-dose-only effect, or another doubt; inactive = no such curve, though single readings can be large; an effect the other way counts as inactive or inconclusive. Potency is the fitted concentration of half-maximal effect.

SMILES	JMJD2A Tudor	G9a inh	HP1b binding inh	GLS inh	L3MBTL1 block	BAZ2B block
Cc1ccc(C2CC(=O)N(Cc3ccccc3F)c3c2c(C)nn3-c2nc(C)cc(C)n2)cc1 (stereo unspecified)	-11.6%	-21.1%[59 µM]	60.3%	-0.4%	.	-22.0%
N#Cc1nc(-c2ccc(OCc3ccccc3Cl)cc2)oc1NCCCn1ccnc1	.	?	.	.	.	65.2%
C/C(=N\N=c1/scc(C)n1Cc1ccco1)c1cccc([N+](=O)[O-])c1	25.1µM*	?	?	11.6%	?	10µM*
Cc1cccc(OCCCCCn2ccnc2)c1C	-39.7%	-24.4%	2.7%	0.4%	-28.7%	?
COc1ccccc1N1CCN(c2cc(C)nc3nc(-c4ccc(Cl)cc4)nn23)CC1	-23.0%	13.2%[59 µM]	40.9%	-0.1%	.	-2.7%
Cc1noc(C)c1-c1ccc2ncnc(NCc3cccc(-c4ccccc4)c3)c2c1	-29.7%	8.3%[12.7 µM]	.	.	-5.5%	-10.6%
CCCCN(CCCNC(=O)C1CCN(S(=O)(=O)N2CCOCC2)CC1)c1ccccc1	?	39.8µM*	-9.0%	34.5%	-1.4%	-34.3%
CCOC(=O)c1cnc(-n2nc(C)cc2C)nc1N1CCOCC1	-4.8%	79.4µM*	17.2%	1.4%	17.0%	14.0%
COc1ccc(N2CCN(S(=O)(=O)c3cc(C)ccc3OC)CC2)cc1	?	?	?	0.0%	-8.8%[11.4 µM]	44.7µM*
COc1cc2c(cc1OC)C(/C(C#N)=N\O)=NC(C)(C)C2	-16.4%	11.2µM*	10.5%	2.7%	5.7%	-2.3%
C=CCn1c(C(C)NC(=O)c2ccc(C)cc2)n[nH]c1=S (stereo unspecified)	8.91µM*	39.8µM*	24.4%	-5.3%	12.8%	2.7%
CCc1ccc(NC(=O)Cn2c(SCc3ccc(C)cc3)nc3ccncc32)cc1	-14.6%[57.1 µM]	.	24.6%[57 µM]	.	.	.
CNC(=S)N/N=C/c1cn(CCOc2ccccc2OC)c2ccccc12	-30.1%	7.7%[59 µM]	-7.5%	23.6%	-18.1%	?
O=C(NNCS(=O)(=O)O)c1ccncc1	.	7.8%[12.7 µM]	.	24.9%	.	.
CCSc1ncc(/C=N/Nc2ccc(Cl)cc2)n1C	56.2µM*	?	39.8µM*	25.5%	-13.6%	35.5µM*
Cc1c(P(=S)(c2ccccc2)c2ccccc2)c2ccccc2n1CCc1ccccc1	-22.4%	.	.	.	.	.
Cc1ccc(C(C)C)cc1OCCn1cncn1	2.24µM*	11.2µM*	50.1µM*	4.6%	7.3%	79.4µM*
COc1cc(OC)c(OC)cc1CN1CCc2nc(N3CCN(C)CC3)ncc2C1	?	-1.7%[12.7 µM]	21.2%	14.8%	.	?
COc1cccc(/C=N/NC(=O)C(=O)N2CCCCCC2)c1O	79.4µM*	.	42.6%	16.3%	.	79.4µM*
O=C(O)/C=C/c1cn(Cc2ccccc2)nc1-c1cccnc1	-11.9%	.	29.5%	0.8%	.	-38.2%
COCCn1c(C)cc(C(=O)CSc2cc(C)c3ccc(OC)cc3n2)c1C	?	70.8µM*	-9.3%	-0.3%	-10.1%	-36.9%
CN(Cc1ccco1)c1ncncc1-c1ccc2c(c1)OCO2	.	-2.6%[0.501 µM]	.	.	.	.
CCOC(=O)c1cc(=O)n(-c2ccc(Cl)cc2C)[nH]1	-16.2%	12.6µM*	17.6%	-6.2%	5.0%	-29.1%
CCOc1ccc(-c2c(C)nn3c(-c4ccccc4)c(C(=O)NCCOC)cnc23)cc1OCC	-32.3%	-10.4%[59 µM]	7.6%	-13.4%	.	-34.3%
O=C(Cn1c(=O)n(Cc2ccco2)c(=O)c2c3c(sc21)CCCCC3)Nc1ccccc1	31.6µM*	.	-29.1%	-8.3%	?	50.1µM*
SMILES	JMJD2A Tudor	G9a inh	HP1b binding inh	GLS inh	L3MBTL1 block	BAZ2B block
Cc1ccccc1-c1nnc(CN2CCN(c3cc(Cl)ccc3C)CC2)o1	-3.1%	1.9%[59 µM]	23.5%	-8.9%	.	-20.6%
CC(C)(C)c1nc(CN2CCOCC2)cc(CN2CCOCC2)c1O	31.6µM*	-7.7%[12.7 µM]	13.6%	-2.4%	.	-32.2%
COc1ccc(OC)c(Nc2nc(NCc3ccco3)nc(N)c2[N+](=O)[O-])c1	-12.5%	.	3.5%	?	.	-1.1%
Cc1ccc(Nc2nc(-c3ccc(F)cc3)cs2)nc1	1.7%	-2.2%[59 µM]	36.2%	1.3%	-1.7%	-24.3%
CCc1ccc(S(=O)(=O)NCc2ccc3c(c2)CCN3C(=O)c2ccc(C)cc2)cc1	-14.9%	10.2%[59 µM]	12.7%[57 µM]	3.7%	.	-2.5%
COC(=O)c1ccccc1-n1cc2c(c1-c1cccc(C)c1)c(=O)n(C)c(=O)n2C	-24.3%	7.94µM*	16.2%	-8.3%	.	-12.7%
O=C(Oc1ccccc1Cl)c1ccccc1	54.2%	.	176.0%	-1.3%	.	.
CC(CC(=O)Nc1cccc(S(=O)(=O)N2CCCCC2)c1)c1ccccc1 (stereo unspecified)	5.9%	?	43.0%	1.9%	?	0.1%
CC1CCC(NC(=O)CCCn2sc3ccccc3c2=O)CC1 (stereo unspecified)	?	22.4µM*	9.6%	18.7%	.	-16.0%
CCOc1ccc(NC(=O)COc2ccc(S(=O)(=O)N3CCOCC3)cc2)cc1	-8.2%	.	14.9%	-7.2%	4.8%	.
S=C1Cc2ccccc2N1	79.4µM*	4.47µM*	?	-3.6%	-9.5%	-35.5%
CCCCN(C(=O)c1cc(Cl)nc2ccccc12)c1c(N)n(CCCC)c(=O)[nH]c1=O	-30.6%	56.2µM*	22.5%	-1.2%	0.9%	1.3%
